Data on 26 molecules can be found in PubChem BioAssay (NCATS).

Records with an inconclusive call do not appear. Entries that show only a call come without a potency. Active and inactive are the calls of the source. The call rests on the fitted dose curve; in most records, active means well fitted cell-killing curve with a large enough effect; inconclusive means small, poorly fitted or top-dose-only effect, or effect the other way; inactive means flat fitted curve, though single readings scatter.
Potency means the concentration at half of the fitted maximal effect.

This assay has as its system Es-2. The assay is described as follows: Primary qHTS to identify gynecologic anti-cancer compounds using libraries of approved drugs and bioactive compounds (AID 1345084). Further: nearly all actives have a fitted effect of over 55% in size. The following applies: Gynecologic cancer cell panel viability, ATPlite luminescence, 48 h; series mostly up to 57.5 µM. The method in brief:
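48 h compound exposure at 37 C, 5% CO2; five-point qHTS. ATPlite luminescence readout of cell ATP.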
For the molecule `C=C1C(=O)O[C@@H]2CC(C)=C([C@@H](C)CCCO)[C@@H](OC(=O)C(C)C)[C@H]12`, the Potency entry is “inactive”.

Take `Oc1ccc(Nc2nc(-c3ccc(Cl)cc3)cs2)cc1`: the Potency result was “inactive”. Next, `Cc1cc2nc(NCCCO)n(CC(=O)c3cc(C(C)(C)C)c(O)c(C(C)(C)C)c3)c2cc1C`: “inactive”; `CC1(C)CC23[C@@H]4CC(=O)[C@@H]2COC(=O)[C@@H]3CC[C@H]41`: “inactive”; `CC[C@H](CO)Nc1nc(Nc2cccc(-c3ccccn3)c2)c2ncn(C(C)C)c2n1`: “inactive”. For `Cc1ccccc1C(=O)Nc1ccc(C(=O)N2CCC[C@@H](O)c3cc(Cl)ccc32)c(C)c1` the value was “inactive”; for `CCCCn1c(-c2ccccc2)nc(-c2ccccc2)c1CN(Cc1ccc2c(c1)OCO2)Cc1ccc2c(c1)OCO2`, “inactive”. As for `CC1CCN(C(c2ccc(F)cc2)c2ccc(C(C)C(=O)O)cc2-c2ccc(C(F)(F)F)cc2)CC1` (stereo unspecified), the Potency result was “inactive”. For `O=C(NC(NC(=S)Nc1ccc(F)c([N+](=O)[O-])c1)C(Cl)(Cl)Cl)C(c1ccccc1)c1ccccc1` (stereo unspecified) the value was “inactive”; for `OCC(CO)(CO)NCC(O)Cn1c2ccc(Cl)cc2c2cc(Cl)ccc21` (stereo unspecified), “inactive”. Take `COCCOCCOc1ccc(C2=N[C@@](C)(C(=O)O)CS2)c(O)c1`: the Potency result is “inactive”.

With `C=C(C)C(=O)O[C@H]1[C@H]2C(=C)C(=O)O[C@@H]2C[C@@H](C)/C=C\C(=O)[C@](C)(O)[C@@H]1OC(C)=O`, the Potency is 11.2 µM (active). Next, `COc1cc(N2CCOCC2)ccc1Nc1ncc(F)c(Nc2ccccc2NS(C)(=O)=O)n1`: “inactive”; `CC(C)N(CCCNC(=O)Nc1ccc(C(C)(C)C)cc1)C[C@H]1O[C@@H](n2cc(Br)c3c(N)ncnc32)[C@H](O)[C@@H]1O`: “inactive”. Turning to `O=[N+]([O-])c1ccc(-[n+]2nc(-c3ccccc3)nn2-c2ccc(I)cc2)cc1`, the Potency result is “inactive”. For `COc1ccccc1NC(=O)Nc1ccc2ccccc2c1` the value was “inactive”; for `CN1CCN(C(=O)c2ccc(Nc3nccc(-c4cccs4)n3)cc2Cl)CC1`, “inactive”. Next, `Cn1cc(-c2cnc3ccc4ccc(CS(=O)(=O)NCc5ccccn5)cc4c(=O)c3c2)cn1`: “inactive”; `C=C(C)[C@@H]1CC[C@]2(C(=O)O)CC[C@]3(C)C(CCC4[C@@]5(C)C[C@@H](O)[C@H](O)C(C)(C)C5CC[C@]43C)C12` (stereo partly specified): “inactive”. For `CCN(CCCOc1ccc2c(Nc3cc(CC(=O)Nc4cccc(F)c4)[nH]n3)ncnc2c1)CCOP(=O)(O)O` the value was “inactive”; for `CCS(=O)(=O)N(Cc1cccnc1)c1cccc(-c2ccc(C#N)cc2)c1`, “inactive”; for `CC(C)CCC[C@@H](C)[C@H]1CC[C@H]2[C@@H]3CC=C4C[C@@H](OC(=O)NCCN(C)C)CC[C@]4(C)[C@H]3CC[C@]12C`, “inactive”.

As to `C=C1[C@@H](C)[C@H]2[C@H](Cc3c[nH]c4ccccc34)NC(=O)[C@]23C(=O)/C=C/C(=O)[C@H](O)/C(C)=C\[C@@H](C)C/C=C/[C@H]3[C@@H]1O`, the Potency entry was “inactive”. On to `CC(C)(C)c1ccc(CNC(=S)NCc2ccc(NS(C)(=O)=O)c(F)c2)cc1`, for which the Potency entry was “inactive”. For the molecule `CNCc1ccc(C)c(NC(=O)c2ccc(Nc3nc(-c4ccccc4)c4ccccc4n3)cc2)c1`, the Potency result is “inactive”. Regarding `CC1CCC(n2c3cnccc3c3cnc(Nc4ccc5c(n4)CCN(C(=O)CO)C5)nc32)CC1` (stereo unspecified), the Potency result is “inactive”.
